Data from PubChem BioAssay (NCATS).
Values joined by “and” are separate entries in the source; they are usually repeats but may differ in a detail not shown here. Equal entries are not always repeated. Inconclusive results are not listed. Active and inactive are the calls of the source. The call rests on the fitted dose curve; in most records, active means well fitted curve in the direction sought with a large enough effect; inconclusive means small, poorly fitted or top-dose-only effect, or another doubt; inactive means no such curve, though single readings can be large; an effect the other way counts as inactive or inconclusive.

Tests used:
[1] = qHTS of pediatric cancer cell lines to identify multiple opportunities for drug repurposing: Primary screen for TC32 cells (AID 1347089); further: nearly all actives have a fitted effect of over 60% in size
Outline: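 In the primary qHTS, MIPE compounds were tested at 11 concentrations (0.78 nM to 46 µM) and NPC compounds at 8 (0.59 nM to 46 µM) on TC32 cells for 48 h. CellTiter-Glo luminescence gave viability.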

[2] = qHTS of pediatric cancer cell lines to identify multiple opportunities for drug repurposing: Primary screen for DAOY cells (AID 1347090); further: nearly all actives have a fitted effect of over 55% in size
Outline: (§1)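 Viability measured as metabolically active cells via CellTiter-Glo luminescence following 48 hours of compound exposure, 11-point dilutions in confirmatory testing. 500-1,000 cells/well plated 5 hours before dosing; controls were DMSO and 2.3 µM bortezomib.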

[3] = qHTS of pediatric cancer cell lines to identify multiple opportunities for drug repurposing: Primary screen for SJ-GBM2 cells (AID 1347091)
Outline: as §1

[4] = qHTS of pediatric cancer cell lines to identify multiple opportunities for drug repurposing: Primary screen for A673 cells (AID 1347092); further: nearly all actives have a fitted effect of over 45% in size
Outline: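 48 h compound exposure, A673, 500-1,000 cells/well, 37 degrees C/5% CO2. MIPE: 11-point, 0.78 nM-46 µM; NPC: 8-point, 0.59 nM-46 µM (final). Readout CellTiter-Glo luminescence after 15 min RT.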

[5] = qHTS of pediatric cancer cell lines to identify multiple opportunities for drug repurposing: Primary screen for SK-N-MC cells (AID 1347093)
Outline: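 Metabolically active cells were quantified by ATP-dependent luminescence (CellTiter-Glo, 15 min at room temperature) following 48 h treatment. Cells had been plated at 500-1,000 per well and settled for 5 h beforehand.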

[6] = qHTS of pediatric cancer cell lines to identify multiple opportunities for drug repurposing: Primary screen for BT-37 cells (AID 1347094)
Outline: (§2)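 500-1,000 cells/well; 5 h pre-incubation 37 °C/5% CO2; compound pinned; 48 h; CellTiter-Glo, 15 min RT; luminescence. MIPE 11-pt from 0.78 nM, NPC 8-pt from 0.59 nM final. Bortezomib 2.3 µM final as positive control.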

[7] = qHTS of pediatric cancer cell lines to identify multiple opportunities for drug repurposing: Primary screen for NB-EBc1 cells (AID 1347095)
Outline: as §2

Measured: Potency
Potency means the concentration at half of the fitted maximal effect.

CN(C)c1ccc(C(=C2C=CC(=[N+](C)C)C=C2)c2ccc(N(C)C)cc2)cc1
active: [1] 2.64 µM and 1.17 µM | [2] 2.66 µM and 1.48 µM | [3] 1.33 µM and 372 nM | [4] 1.06 µM and 93.5 nM | [5] 1.06 µM | [6] 1.23 µM and 685 nM | [7] 2.99 µM and 935 nM

Cc1cccc(Nc2ccncc2S(=O)(=O)NC(=O)NC(C)C)c1
inactive: all assays above

CN(C)CCc1c[nH]c2ccc(C[C@H]3COC(=O)N3)cc12
inactive: all assays above

CC(C)C[C@H](NC(=O)[C@H](CCc1ccccc1)NC(=O)CN1CCOCC1)C(=O)N[C@@H](Cc1ccccc1)C(=O)N[C@@H](CC(C)C)C(=O)[C@@]1(C)CO1
active: [1] 23.6 nM and 147 nM | [2] 53.1 nM and 93.5 nM | [3] 66.8 nM and 29.6 nM | [4] 10.6 nM and 18.7 nM | [5] 6 nM and 5.9 nM | [6] 174 nM and 306 nM | [7] 53.1 nM and 29.6 nM

CCOC(=O)c1ccc(OC(=O)CCCCCN=C(N)N)cc1
inactive: all assays above

C[C@@H]1CN(c2c(F)c(N)c3c(=O)c(C(=O)O)cn(C4CC4)c3c2F)C[C@H](C)N1
inactive: all assays above

O=C(N[C@H](CO)[C@H](O)c1ccc([N+](=O)[O-])cc1)C(Cl)Cl
inactive: all assays above

COc1c(N2CCNC(C)C2)c(F)cc2c(=O)c(C(=O)O)cn(C3CC3)c12 (stereo not drawn)
not listed: [2]
inactive: all other assays above

CCOc1cc(N)c(Cl)cc1C(=O)NCC1CN(Cc2ccc(F)cc2)CCO1 (stereo not drawn)
not listed: [5]
inactive: all other assays above

C1CCC(C(CC2CCCCN2)C2CCCCC2)CC1 (stereo not drawn)
active: [4] 10.6 µM and 23.5 µM | [5] 11.9 µM | [6] 34.7 µM and 30.6 µM | [7] 26.4 µM
inactive: [1] | [2]

CC(C)OC(=O)C(C(=O)OC(C)C)=C1SC=CS1
not listed: [2]
inactive: all other assays above

CCOCC(O)COc1ccc(NC(=O)CC[S+](C)C)cc1 (stereo not drawn)
not listed: [2]
inactive: all other assays above

COc1ccc2c(c1)c(CC(=O)OCC(=O)O)c(C)n2C(=O)c1ccc(Cl)cc1
not listed: [5]
inactive: all other assays above

COC(c1ccccc1)(c1ccccc1)[C@H](Oc1nc(C)cc(C)n1)C(=O)O
not listed: [2]
inactive: all other assays above

CCCCOc1ccc(CC(=O)NO)cc1
active: [2] 11.8 µM | [4] 16.8 µM and 2.96 µM | [5] 7.43 µM | [6] 19.5 µM | [7] 18.7 µM
inactive: [1]

COc1cccc(N(C)C(=S)Oc2ccc3c(c2)CCCC3)n1
not listed: [5]
inactive: all other assays above

CNC1CCCN(c2c(F)cc3c(=O)c(C(=O)O)cn(C4CC4)c3c2OC)C1 (stereo not drawn)
not listed: [4]
inactive: all other assays above

CO[C@@H]1[C@@H](OC(N)=O)[C@@H](O)[C@H](Oc2ccc3c(O)c(NC(=O)c4ccc(O)c(CC=C(C)C)c4)c(=O)oc3c2C)OC1(C)C
not listed: [2] | [7]
inactive: all other assays above

CC(=O)Oc1ccccc1C(=O)Nc1ncc([N+](=O)[O-])s1
active: [2] 13.6 µM | [3] 8.55 µM | [4] 42.9 µM | [6] 28 µM and 19.5 µM | [7] 10.8 µM and 15 µM
inactive: [1]

Nc1nc(=S)c2[nH]cnc2[nH]1
active: [1] 3.33 µM | [3] 0.935 µM | [4] 841 nM and 743 nM | [5] 2.99 µM and 1.66 µM | [6] 2.46 µM and 1.93 µM | [7] 0.743 µM

O=C(NCC1CN(c2ccc(N3CCOCC3=O)cc2)C(=O)O1)c1ccc(Cl)s1 (stereo not drawn)
not listed: [5]
inactive: all other assays above

CC(N)C12CC3CC(CC(C3)C1)C2 (stereo not drawn)
not listed: [2]
inactive: all other assays above

O[C@@H](CNC[C@H](O)[C@H]1CCc2cc(F)ccc2O1)[C@@H]1CCc2cc(F)ccc2O1
inactive: [1] | [2]
active: [3] 20.9 µM | [6] 27.6 µM | [7] 21.1 µM

CCCN[C@H]1CCc2nc(N)sc2C1
not listed: [5]
inactive: all other assays above

CN(CCOc1ccc(CC2SC(=O)NC2=O)cc1)c1ccccn1 (stereo not drawn)
not listed: [5]
inactive: all other assays above

CC(C)Cn1cnc2c(N)nc3ccccc3c21
active: [5] 16.6 µM
inactive: [1] | [2]
